# From PubChem BioAssay
# This is a sample that favours compounds with a hit; in the whole collection about 4.4% have one here.
# TRHR agonist: activates the human TRH receptor. TRHR cells, calcium flux fluo-8, FDSS agonist mode. AID 493084. activation, % at 2 µM. hit rate 0.18% among 360,000. P34981; also: 0% is about no effect
#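 Fluo-8-loaded TRHR cells; 10 s baseline, compound added, kinetic Ca2+ fluorescence read 1/s, agonist mode.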
# D1 ag: agonists of human D1 dopamine receptor; activation, % at 2 µM; P21728; AID 504660; HEK293 T-REx D1 cells, calcium flux, agonist mode; hit rate 1% among 360,000; also: 0% is about no effect
#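 Agonism was scored from calcium flux recorded over 180 s (1 read/s) after pintool compound addition, following a 10-cycle baseline. Cells were inducible force-coupled HEK293 TREx D1, plated overnight at 30 C and loaded with no-wash calcium dye.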
# USP1-UAF1 inh: blocks the human USP1/UAF1 deubiquitinase complex; recombinant USP1/UAF1, Ub-Rhodamine cleavage fluorescence; Potency, µM (series often up to 57.1 µM), for the others: at the top dose activity change, negative = inhibition, hits mostly inhibitors; hit rate 0.23% among 390,000; AID 743255; active = well fitted inhibition curve with a large enough effect; inconclusive = small, poorly fitted or top-dose-only effect; inactive = no such curve, though single readings can be large or run the other way; also: potency is read from the fitted curve at half-maximal effect; % is scaled to controls: 0 for no effect and ±100 for the full control effect; nearly all actives have a fitted effect of over 60% in size
# Target sequence (O94782 whole entry, looked up): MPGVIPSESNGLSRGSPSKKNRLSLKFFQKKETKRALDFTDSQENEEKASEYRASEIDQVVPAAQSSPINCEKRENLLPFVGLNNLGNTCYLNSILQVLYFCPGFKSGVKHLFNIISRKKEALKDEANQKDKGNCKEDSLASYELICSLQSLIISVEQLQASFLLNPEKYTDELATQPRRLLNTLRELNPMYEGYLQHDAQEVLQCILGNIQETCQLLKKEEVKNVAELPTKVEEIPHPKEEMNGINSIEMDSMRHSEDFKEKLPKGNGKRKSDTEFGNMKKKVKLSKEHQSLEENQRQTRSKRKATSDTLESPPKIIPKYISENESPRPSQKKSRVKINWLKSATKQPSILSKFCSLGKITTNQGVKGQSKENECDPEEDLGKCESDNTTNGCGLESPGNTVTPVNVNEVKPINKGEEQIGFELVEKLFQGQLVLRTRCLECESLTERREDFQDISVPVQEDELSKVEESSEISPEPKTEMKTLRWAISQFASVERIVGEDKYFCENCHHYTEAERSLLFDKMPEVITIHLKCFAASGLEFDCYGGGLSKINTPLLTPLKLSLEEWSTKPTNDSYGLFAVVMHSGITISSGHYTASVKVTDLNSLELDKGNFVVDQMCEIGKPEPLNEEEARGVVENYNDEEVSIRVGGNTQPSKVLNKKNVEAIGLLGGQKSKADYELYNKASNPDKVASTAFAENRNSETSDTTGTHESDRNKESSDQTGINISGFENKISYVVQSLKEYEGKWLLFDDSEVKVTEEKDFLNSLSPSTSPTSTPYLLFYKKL
#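 In this screen, compounds sit with the deubiquitinase complex (1nM) for 15 min at room temperature before Ub-Rho is added at 150nM final. Fluorescence rise is then followed for 6 reads every 60 seconds.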
# D1 PAM: potentiators of human D1 dopamine receptor; HEK293 TREx D1 cells, calcium flux, dopamine EC20 potentiation; potentiation, % at 10 µM; hit rate 0.036% among 360,000; AID 504651; in the data active = potentiation above about 30%; also: 0% is about no effect
# D1 antag: human D1 dopamine receptor antagonism; HEK293 TREx D1 cells, calcium flux, dopamine EC80; stronger effect = lower value; P21728; activity change, negative = inhibition, % at 10 µM; hit rate 3.2% among 360,000; in the data active = activity change below about -30%; also: % is scaled to controls: 0 for no effect and ±100 for the full control effect
#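 Compound effects on dopamine-evoked calcium signalling were measured in tetracycline-induced HEK293 Trex D1 cells. Dopamine at EC80 followed a 180 s compound pre-read, and fluorescence was tracked kinetically for 180 s more.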
# TRHR PAM: allosterically enhances the human TRH receptor. TRHR cells, fluo-8 calcium fluorescence, EC20 TRH enhancement. enhancement, % at 2 µM. AID 493056. P34981. hit rate 0.66% among 360,000; in the data active = enhancement above about 30%; also: 0% is about no effect
#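 TRHR-expressing cells loaded with fluo-8 calcium dye were read kinetically (ex 480/em 530) during compound addition, then stimulated with an EC20 of TRH (10 nM final). Enhancement of the Gq-mediated intracellular calcium response was scored.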
# Active calls of the source: *; ? = inconclusive; . = no result shown. Rule as the data show it, unless noted: active = activation above about 30%; inactive = the rest.
SMILES,TRHR agonist,D1 ag,USP1-UAF1 inh,D1 PAM,D1 antag,TRHR PAM
Cc1cc(C)cc(NC(=O)Cn2nnc(C(=O)Nc3cc(C)cc(C)c3)c2N)c1,0,1,-25%,-1,-3,1
O=C(CN1CCN(S(=O)(=O)c2ccc(Cl)cc2)CC1)Nc1ccc2c(c1)OCO2,.,.,-4%,.,.,.
COc1ccc(-c2ncc(CN3CCC(CO)(Cc4cccc(OC)c4)CC3)cn2)cc1,1,39*,-3%,6,-1,-2
COc1ccc(Nc2ccnc3ccccc23)cc1,0,14,-1%,-8,-43*,10
Cc1cc(/C=N/NC(=O)C(O)(c2ccccc2)c2ccccc2)c(C)n1-c1cccc(C(=O)O)c1,0,2,-30%,-5,-31*,2
N#Cc1ccc(CSc2nnc(-c3ccncc3)n2CCc2ccccc2)cc1,0,1,-8%,-4,4,-5
C/C(N)=C(/C#N)C(=O)CSc1nnc(-c2ccc3c(c2)OCO3)o1,1,2,-2%,-9,0,6
CC(C)Cc1csc(NC(=O)c2ccc(Cl)cc2)c1C(=O)O,0,17,-10%,-4,-31*,-7
Cc1ccccc1-c1noc(-c2cc(C(C)C)[nH]n2)n1,1,0,?,-3,14,-1
COc1ccc(NC(=O)c2cc([N+](=O)[O-])ccc2O)cc1,1,26,-14%,-2,-31*,0
O=S1(=O)c2ccccc2Nc2ccccc21,2,1,-25%,-2,-1,6
O=C(NCC(O)c1ccccc1)c1ccc(Cl)c(S(=O)(=O)N2CCCC2)c1 (configuration not stated),0,14,1%,-9,-31*,-4
CCN(CC)S(=O)(=O)c1ccc(NC2CCN(Cc3ccccc3)CC2)nc1,0,34*,-18%,-9,-38*,4
COCCN(CCOC)c1ncnc2c1c(-c1ccccc1)cn2-c1ccc(C)c(Cl)c1,0,0,-4%,-2,-2,3
CCc1c(C)nc2nncn2c1Nc1ccc(C)c(F)c1,-1,-1,1%,-2,-3,8
CCCS(=O)(=O)N1CC(=O)N(c2ccc(C)cc2C)C(C)(C(=O)NC2CCCCCC2)C1 (configuration not stated),-1,-2,0%,1,1,-21
Cc1onc(-c2ccccc2)c1C(=O)N1CCCC1,0,3,-18%,-10,-37*,-6
CCOc1ccc(CN2CCN(C3CCSCC3)CC2CCO)cc1 (configuration not stated),0,1,-2%,-5,5,41*
CCOC(=O)c1ccc(N2C(=O)c3[nH]nc(-c4ccc(C)cc4)c3C2c2cccc(F)c2)cc1 (configuration not stated),3,6,-14%,6,-1,9
O=C(Nc1cccnc1)C1CCN(S(=O)(=O)c2cccs2)CC1,0,1,-10%,-6,-32*,-3
Fc1ccc(C(NCCc2ccc(Cl)cc2)c2nnc(-c3ccccc3)o2)c(Cl)c1 (configuration not stated),0,64*,-17%,9,-16,6
COc1cc(OC)cc(C(=O)Nc2cc3c(cc2N2CCOCC2)n(C)c(=O)n3C)c1,-1,1,?,-1,11,-4
COc1ccc(/C(C)=N/Nc2nc(C)c(C(C)=O)s2)cc1,0,4,-25%,2,-33*,4
COc1ccc(N(CC(=O)Nc2ccccc2C)S(=O)(=O)c2ccccc2[N+](=O)[O-])c(OC)c1,0,2,-12%,-4,-5,-3
CCN(CC)S(=O)(=O)c1cc(-c2nnc(Nc3ccc(OC)c(C(N)=O)c3)c3ccccc23)ccc1C,-1,-2,-9%,-1,-14,-3
SMILES,TRHR agonist,D1 ag,USP1-UAF1 inh,D1 PAM,D1 antag,TRHR PAM
Cc1ccccc1Cn1c(=O)n(CCCCC(=O)NCCc2ccccc2)c(=O)c2ccccc21,0,-1,-26%,1,-14,-8
Cc1ccc(NC(=O)CCCc2ccccc2)c([N+](=O)[O-])c1,-1,2,-9%,0,-48*,-4
COc1cc(OC)c(NC(=O)Cc2c(C(=O)O)c(C)cn2C)cc1Cl,0,0,-5%,-3,24,-4
COCCN(CCOC)Cc1c(O)ccc2c1O/C(=C\c1ccc(C)o1)C2=O,3,9,32µM*,1,-2,-1
Cc1ccc(-c2cc(-c3n[nH]c(=S)n3C)c3ccccc3n2)cc1,0,1,-17%,-5,-37*,-25
S=C(NCCN1CCOCC1)N/N=C/c1c2ccccc2cc2ccccc12,5,32*,?,1,-3,-3
Cc1ccc(C(=O)Nc2nnc(S(=O)(=O)N(C)Cc3ccc(F)cc3)s2)cc1,0,10,-5%,-2,-4,1
Cc1ccc(C)c(C(=O)C(C)Sc2nc3nn(-c4ccccc4)c(=O)c-3c3n2CCCCC3)c1 (configuration not stated),0,4,-28%,2,-36*,15
CN1/C(=C/C=N/NC(=O)c2ccc([N+](=O)[O-])cc2)C(C)(C)c2ccccc21,2,18,-15%,-1,1,21
Cc1nn(-c2nc3ccccc3s2)c(C)c1Oc1ccccc1O,-1,25,-23%,-9,-60*,-17
CC(Sc1nc2ccccc2[nH]1)C(=O)O (configuration not stated),-2,6,-15%,1,-3,5
COc1cc2ccnc(Cc3cccc(OC)c3OC)c2cc1OC,1,12,-18%,-1,-44*,12
COc1ccc(/C=C(/C#N)C(=O)Nc2ccccc2C)cc1C(=O)O,0,2,-18%,-1,-4,-3
c1ccc2sc(NCC3CCCO3)nc2c1 (configuration not stated),0,-4,-12%,2,-17,4
COCCNC(=S)N1CCN(c2nc(-c3ccc(Cl)cc3)cs2)CC1,0,0,?,-9,-2,-2
O=C(NCC1CCN(Cc2ccc(F)cc2)CC1)c1cc2ccc3cccnc3c2[nH]1,0,4,-10%,-4,8,15
COc1ccc(N(CC(=O)NC2CCCCC2)C(=O)CCC(=O)Nc2nc(C)cs2)cc1OC,1,0,-11%,1,-45*,1
Cc1nnc(SCC(=O)NC2CC2)s1,0,1,-11%,-1,-48*,-1
COc1ccccc1N1CCN(CCCNC(=O)c2nnc(Cc3c(F)cccc3Cl)o2)CC1,0,9,-3%,-5,-36*,-2
COc1ccccc1N1CCN(C(=O)c2cc(-c3ccc(F)cc3)on2)CC1,0,3,-20%,1,2,4
